Among all 39,000 compounds or so, about 3,300 (8.5%) were called active. The list comes from a sample in which actives are over-represented; it also holds similar structures and randomly drawn compounds.
What follows are molecules tested on HepG2 (assay: cytotoxicity call (relative viability < 0.9)). Conditions: 10 µM.

| Structure (SMILES) | cytotoxicity call |
| --- | --- |
| CCO[C@H]1CC(C)(C)NC(=S)N1 | inactive |
| COc1ccc2c3c([nH]c2c1)[C@@H](CO)N(C[C@]13CCN(CC1)Cc1ccccc1)S(=O)(=O)c1cn(cn1)C | inactive |
| CC(C)OC[C@H]1Cn2c(nc3c2c(=O)n(C)c(=O)n3C)O1 | inactive |
| COc1ccc(S(=O)(=O)N(C)C[C@@H]2Oc3ccc(NS(=O)(=O)c4ccc(C)cc4)cc3CC(=O)N([C@H](C)CO)C[C@@H]2C)cc1 | inactive |
| CCS(=O)(=O)Nc1ccc2c(c1)C(=O)N(C)[C@@H]1CC[C@H](CC(=O)NCc3ccccc3F)O[C@H]1CO2 | inactive |
| C[C@@H]1CN([C@H](C)CO)C(=O)c2cccc(NS(=O)(=O)c3ccc(Cl)cc3)c2O[C@@H]1CN(C)C(=O)Nc1ccc(C(F)(F)F)cc1 | active |
| C[C@H]1CN([C@@H](C)CO)S(=O)(=O)c2ccc(-c3cncnc3)cc2O[C@H]1CN(C)C(=O)Cc1ccccc1 | inactive |
| C[C@H]1CN([C@@H](C)CO)C(=O)CCCn2cc(nn2)CO[C@H]1CN(C)S(=O)(=O)c1ccc(-c2ccccc2)cc1 | inactive |
| C[C@H]1[C@H]2[C@H](Cc3ccccc3)NC(=O)[C@]23C(=O)N[C@H](Cc2ccccc2)C(=O)N2CCC[C@H]2C(=O)NC/C=C\C/C=C/[C@@H]3[C@@H]2O[C@]12C | inactive |
| C[C@H](CO)N1C[C@H](C)[C@H](CN(C)C(=O)Nc2cccc3ccccc23)OCCCC[C@H](C)Oc2ccc(NS(=O)(=O)c3ccc(Cl)cc3)cc2C1=O | inactive |
| C[C@@H]1CN([C@H](C)CO)C(=O)c2cc(NC(=O)Nc3ccc(C(F)(F)F)cc3)ccc2O[C@@H](C)CCCCO[C@H]1CN(C)C | inactive |
| C[C@@H]1CN([C@H](C)CO)C(=O)c2cc(NC(=O)CCC(F)(F)F)ccc2O[C@@H](C)CCCCO[C@@H]1CN(C)Cc1ccc(C(F)(F)F)cc1 | inactive |
| O=C(/C=c1/nc2c([nH]c1=O)=NON2)c1ccccc1 | inactive |
| COCC(=O)Nc1ccc2c(c1)OC[C@H](C)N(Cc1ccccc1OC)C[C@H](C)[C@@H](OC)CN(C)C2=O | inactive |
| C[C@H](CO)N1C[C@H](C)[C@@H](CN(C)Cc2ccc(C(F)(F)F)cc2)Oc2c(NC(=O)c3ccc(-c4nccs4)cc3)cccc2C1=O | inactive |
| CCCNC(=O)C[C@H]1CC[C@@H]2[C@H](COc3ccc(NC(=O)c4ccc5c(c4)OCO5)cc3C(=O)N2C)O1 | inactive |
| Cc1ccc2nc(-c3ccncc3)cc(-c3ccccc3)c2c1 | inactive |
| C[C@H]1CCCCO[C@H](CN(C)S(=O)(=O)c2ccc(Cl)cc2)[C@@H](C)CN([C@@H](C)CO)C(=O)c2cc(NC(=O)CCC(F)(F)F)ccc2O1 | active |
| COc1cc(C=CC(N)=O)cc(OC)c1OC | active |
| COCC#Cc1ccc2c(c1)O[C@H](CN(C)C(=O)c1ccccc1)[C@H](C)CN([C@@H](C)CO)S2(=O)=O | inactive |
| CN(C)C(=O)c1cc2c(c(-c3cccc(/C=C/c4ccccc4)c3)n1)[C@H](CCO)N([S@@](=O)C(C)(C)C)C2 | inactive |
| O=C(C[C@@H]1CC[C@@H]2[C@H](COC[C@@H](O)CN2C(=O)Nc2ccc(Cl)cc2)O1)NCCc1ccncc1 | inactive |

| Structure (SMILES) | cytotoxicity call |
| --- | --- |
| C[C@@H]1CN([C@@H](C)CO)C(=O)c2cc(C#CC3(O)CCCC3)cnc2O[C@@H]1CN(C)C(=O)Nc1ccc2c(c1)OCO2 | inactive |
| C[C@H]1CCCCO[C@H](CN(C)C(=O)Nc2ccc(F)cc2)[C@@H](C)CN([C@@H](C)CO)C(=O)c2cc(NS(=O)(=O)c3cccs3)ccc2O1 | inactive |
| O=C(C[C@@H]1CC[C@H]2[C@@H](COC[C@@H](O)CN2C(=O)c2cccnc2)O1)NCC1CC1 | inactive |
| C[C@H](CO)N1C[C@H](C)[C@@H](CN(C)S(=O)(=O)c2ccc(Cl)cc2)Oc2ccc(N(C)C)cc2CC1=O | inactive |
| C[C@@H]1CN([C@@H](C)CO)C(=O)Cc2cc(NC(=O)CCCCCC(=O)Nc3ccccc3N)ccc2O[C@@H]1CN(C)C(=O)Nc1ccc(F)cc1 | inactive |
| CC(C)(C)[S@@](=O)N1Cc2cc(C(=O)N3CCc4ccccc4C3)nc(-c3cccc(-c4cccnc4)c3)c2[C@H]1CCO | inactive |
| Cc1noc(C)c1NC(=O)Nc1ccc2c(c1)C(=O)N([C@H](C)CO)C[C@H](C)[C@@H](CN(C)S(=O)(=O)c1cn(C)cn1)O2 | inactive |
| COc1ccc(-c2cccc(-c3nc(C(=O)NCC(F)(F)F)cc4c3[C@@H](CCO)N([S@](=O)C(C)(C)C)C4)c2)cc1 | inactive |
| CCCCN(CCCC)CC(O)c1cc(Cl)cc2c1-c1ccc(Cl)cc1C2=Cc1ccc(Cl)cc1 (stereo not given) | active |
| Cc1ccc(S(=O)(=O)N2C[C@@H](O)COC[C@H]3O[C@H](CC(=O)NCc4ccc5c(c4)OCO5)CC[C@@H]32)cc1 | inactive |
| O=c1c(-c2ccc(O)cc2)coc2cc(O[C@@H]3O[C@H](CO)[C@@H](O)[C@H](O)[C@H]3O)ccc12 | inactive |
| COc1ccc2c3c(n(c2c1)C)[C@@H](CO)N(C[C@]13CN(C1)S(=O)(=O)c1ccc(cc1)C)S(=O)(=O)c1ccc(cc1)C | inactive |
| COc1ccc([Si](C)(C)[C@@H]2[C@@H](CCO)O[C@]3(C(=O)N(Cc4cccc(N5C(=O)c6cccc7cccc5c67)c4)c4ccccc43)[C@H]2C)cc1 | active |
| Cc1ccc(S(=O)(=O)Nc2ccc3c(c2)CC(=O)N([C@H](C)CO)C[C@H](C)[C@H](CN(C)Cc2ccc(Cl)c(Cl)c2)O3)cc1 | active |
| CC(C)NC(=O)Nc1cccc2c1O[C@H](CN(C)S(=O)(=O)c1cccs1)[C@H](C)CN([C@H](C)CO)C2=O | inactive |
| C[C@@H]1CCCCO[C@@H](CN(C)S(=O)(=O)c2ccc(Cl)cc2)[C@@H](C)CN([C@H](C)CO)C(=O)c2cc(NC(=O)Nc3ccc4c(c3)OCO4)ccc2O1 | inactive |
| NC(=O)N1C(=O)[C@H]2[C@H](C1=O)[C@H]1C=C(c3ccc(CO)cc3)[C@@H]2[C@@H](C2CC2)N1Cc1cc2c(cc1Br)OCO2 | inactive |
| C[C@@H]1CCCCO[C@H](CN(C)S(=O)(=O)c2ccc(Cl)cc2)[C@H](C)CN([C@H](C)CO)C(=O)c2cc(NC(=O)Cc3ccccc3)ccc2O1 | active |
| Cc1noc(C)c1NC(=O)Nc1ccc2c(c1)CC(=O)N([C@@H](C)CO)C[C@@H](C)[C@H](CN(C)S(=O)(=O)c1cn(C)cn1)O2 | inactive |
| C[C@H]1CN([C@@H](C)CO)C(=O)Cc2cc(NC(=O)Nc3cccc4ccccc34)ccc2O[C@H]1CN(C)S(=O)(=O)c1cccs1 | inactive |
| COc1cccc(NC(=O)N(C)C[C@H]2Oc3cc(C#Cc4ccncc4)ccc3S(=O)(=O)N([C@@H](C)CO)C[C@@H]2C)c1 | active |
| C[C@@H]1CN([C@H](C)CO)C(=O)Cc2cc(NS(=O)(=O)c3cn(C)cn3)ccc2O[C@@H]1CN(C)CC1CC1 | inactive |

| Structure (SMILES) | cytotoxicity call |
| --- | --- |
| COc1ccc(S(=O)(=O)N(C)C[C@@H]2Oc3ccc(NC(=O)c4ccncc4)cc3CC(=O)N([C@H](C)CO)C[C@@H]2C)cc1 | inactive |
| COc1ccc(NC(=O)Nc2ccc3c(c2)C(=O)N([C@H](C)CO)C[C@H](C)[C@@H](CN(C)CC2CC2)OCCCC[C@@H](C)O3)cc1 | inactive |
| CN(C)c1ccc(NC(=O)CN)cc1 | active |
| C[C@@H]1CN([C@@H](C)CO)C(=O)c2cccc(NC(=O)CCCCCC(=O)Nc3ccccc3N)c2O[C@@H]1CN(C)CC1CCCCC1 | active |
| COc1ccc([Si](C)(C)[C@@H]2[C@@H](CCO)O[C@]3(C(=O)N(Cc4ccccc4)c4ccc(N(C=O)c5ccccc5)cc43)[C@H]2C)cc1 | active |
| C[C@H](CO)N1C[C@H](C)[C@@H](CN(C)C(=O)Nc2ccc3c(c2)OCO3)Oc2ncc(-c3cccnc3)cc2C1=O | inactive |
| CC(C)NC(=O)N(C)C[C@H]1OCCCC[C@H](C)Oc2ccc(NS(C)(=O)=O)cc2C(=O)N([C@H](C)CO)C[C@@H]1C | inactive |
| Cc1ccc(S(=O)(=O)Nc2ccc3c(c2)C(=O)N([C@H](C)CO)C[C@@H](C)[C@H](CN(C)C(=O)Nc2cccc4ccccc24)O3)cc1 | active |
| COc1ccc(NC(=O)Nc2ccc3c(c2)C(=O)N([C@H](C)CO)C[C@H](C)[C@@H](CN(C)C(=O)Cc2ccccc2)OCCCC[C@@H](C)O3)cc1 | inactive |
| NC(CC(=O)O)C(=O)O (stereo not given) | inactive |
| C[C@@H]1CN([C@@H](C)CO)C(=O)c2cc(NC(=O)Nc3cccc4ccccc34)ccc2O[C@@H](C)CCCCO[C@@H]1CN(C)CC1CCCCC1 | active |
| CC12CCC3c4ccc(O)cc4CCC3C1CC(O)C2O (stereo not given) | inactive |
| C[C@H](CO)N1C[C@H](C)[C@H](CN(C)Cc2ccc(Oc3ccccc3)cc2)Oc2c(NC(=O)c3nc4ccccc4s3)cccc2C1=O | inactive |
| O=C(Oc1cc(O)cc2c1C[C@@H](OC(=O)c1cc(O)c(O)c(O)c1)[C@@H](c1cc(O)c(O)c(O)c1)O2)c1cc(O)c(O)c(O)c1 | inactive |
| C[C@@H]1CCCCO[C@@H](CN(C)Cc2ccc(Cl)c(Cl)c2)[C@@H](C)CN([C@H](C)CO)C(=O)c2cc(NC(=O)Nc3ccc4c(c3)OCO4)ccc2O1 | inactive |
| O=C(C[C@H]1C[C@@H]2c3cc(NS(=O)(=O)c4ccc(F)cc4)ccc3O[C@@H]2[C@H](CO)O1)NCc1ccc(Oc2ccccc2)cc1 | inactive |
| Cc1ccc(S(=O)(=O)Nc2ccc3c(c2)C(=O)N([C@@H](C)CO)C[C@H](C)[C@H](CN(C)Cc2ccc4c(c2)OCO4)OCCCC[C@H](C)O3)cc1 | inactive |
| CC(=O)O[C@@H]1CC[C@@]2(C)[C@@H](CC[C@]3(C)[C@@H]2C(=O)C=C2[C@@H]4[C@@H](C)[C@H](C)CC[C@]4(C)CC[C@]23C)[C@@]1(C)C(=O)O | inactive |
| COc1ccc(NC(=O)Nc2ccc3c(c2)C(=O)N([C@H](C)CO)C[C@H](C)[C@@H](CN(C)Cc2ccccc2)OCCCC[C@@H](C)O3)cc1 | inactive |
| C[C@H](CO)N1C[C@H](C)[C@@H](CN(C)C(=O)Nc2cccc3ccccc23)OCCCC[C@H](C)Oc2ccc(NC(=O)CCCN(C)C)cc2C1=O | inactive |
| C[C@@H]1CN([C@@H](C)CO)S(=O)(=O)c2ccc(C#Cc3ccncc3)cc2O[C@@H]1CN(C)C(=O)C1CCC1 | inactive |
| COc1ccc(S(=O)(=O)N(C)C[C@H]2OCCCC[C@@H](C)Oc3ccc(NC(=O)Nc4cccc5ccccc45)cc3C(=O)N([C@H](C)CO)C[C@H]2C)cc1 | inactive |

— the antibiotic and cytotoxicity screens of Wong et al. (2023)
